Results on one compound are retold here after ChEMBL document CHEMBL2218924, “A broad activity screen in support of a chemogenomic map for kinase signalling research and drug discovery” (Biochem J, 2013).

The target of test [1] is T1, Serine/threonine-protein kinase TBK1 (Homo sapiens) (UniProt Q9UHD2).
T1 sequence (whole entry): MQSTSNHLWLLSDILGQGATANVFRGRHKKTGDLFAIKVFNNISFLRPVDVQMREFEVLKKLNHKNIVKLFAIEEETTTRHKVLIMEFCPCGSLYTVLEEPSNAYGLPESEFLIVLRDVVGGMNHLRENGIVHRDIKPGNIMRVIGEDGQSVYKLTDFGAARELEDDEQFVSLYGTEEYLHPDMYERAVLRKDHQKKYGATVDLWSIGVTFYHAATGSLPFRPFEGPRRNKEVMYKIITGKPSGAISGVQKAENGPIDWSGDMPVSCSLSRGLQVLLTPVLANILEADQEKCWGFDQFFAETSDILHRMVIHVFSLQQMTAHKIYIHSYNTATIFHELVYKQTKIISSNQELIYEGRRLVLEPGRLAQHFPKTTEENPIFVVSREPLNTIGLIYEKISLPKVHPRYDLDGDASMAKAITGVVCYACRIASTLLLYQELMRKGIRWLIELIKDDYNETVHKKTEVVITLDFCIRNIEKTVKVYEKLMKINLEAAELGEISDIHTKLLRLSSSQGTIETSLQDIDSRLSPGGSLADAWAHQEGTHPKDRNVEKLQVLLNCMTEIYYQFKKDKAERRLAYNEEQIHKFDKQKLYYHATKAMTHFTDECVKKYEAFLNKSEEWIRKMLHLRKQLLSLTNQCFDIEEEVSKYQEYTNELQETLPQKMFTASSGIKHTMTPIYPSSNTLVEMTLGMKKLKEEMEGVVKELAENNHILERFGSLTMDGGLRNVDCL
Conditions: at 10 µM.

In test [2] the target is T2, TGF-beta receptor type-1 (Homo sapiens) (UniProt P36897).
T2 sequence (whole entry): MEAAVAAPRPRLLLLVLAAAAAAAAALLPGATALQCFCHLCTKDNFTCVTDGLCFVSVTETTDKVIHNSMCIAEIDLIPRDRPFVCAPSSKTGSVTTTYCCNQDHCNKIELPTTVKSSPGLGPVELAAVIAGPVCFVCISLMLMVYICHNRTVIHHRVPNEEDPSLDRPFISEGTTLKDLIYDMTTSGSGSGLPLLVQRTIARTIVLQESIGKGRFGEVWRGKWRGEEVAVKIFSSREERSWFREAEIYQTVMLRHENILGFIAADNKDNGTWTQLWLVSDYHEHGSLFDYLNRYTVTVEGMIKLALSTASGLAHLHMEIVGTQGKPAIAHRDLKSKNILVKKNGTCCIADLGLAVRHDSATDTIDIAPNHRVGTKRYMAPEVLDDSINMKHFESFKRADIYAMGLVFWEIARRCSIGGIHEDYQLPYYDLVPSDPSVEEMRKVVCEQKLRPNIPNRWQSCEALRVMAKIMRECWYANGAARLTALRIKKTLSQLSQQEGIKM
Conditions: at 1 µM.

Test [3] deals with T2, TGF-beta receptor type-1 (Homo sapiens). Conditions: at 10 µM.
For test [4], the target named is Insulin-like growth factor 1 receptor (Homo sapiens) (UniProt P08069). The settings on record: at 1 µM.
Sequence of Insulin-like growth factor 1 receptor (Homo sapiens) (P08069 31-736 limits assumed): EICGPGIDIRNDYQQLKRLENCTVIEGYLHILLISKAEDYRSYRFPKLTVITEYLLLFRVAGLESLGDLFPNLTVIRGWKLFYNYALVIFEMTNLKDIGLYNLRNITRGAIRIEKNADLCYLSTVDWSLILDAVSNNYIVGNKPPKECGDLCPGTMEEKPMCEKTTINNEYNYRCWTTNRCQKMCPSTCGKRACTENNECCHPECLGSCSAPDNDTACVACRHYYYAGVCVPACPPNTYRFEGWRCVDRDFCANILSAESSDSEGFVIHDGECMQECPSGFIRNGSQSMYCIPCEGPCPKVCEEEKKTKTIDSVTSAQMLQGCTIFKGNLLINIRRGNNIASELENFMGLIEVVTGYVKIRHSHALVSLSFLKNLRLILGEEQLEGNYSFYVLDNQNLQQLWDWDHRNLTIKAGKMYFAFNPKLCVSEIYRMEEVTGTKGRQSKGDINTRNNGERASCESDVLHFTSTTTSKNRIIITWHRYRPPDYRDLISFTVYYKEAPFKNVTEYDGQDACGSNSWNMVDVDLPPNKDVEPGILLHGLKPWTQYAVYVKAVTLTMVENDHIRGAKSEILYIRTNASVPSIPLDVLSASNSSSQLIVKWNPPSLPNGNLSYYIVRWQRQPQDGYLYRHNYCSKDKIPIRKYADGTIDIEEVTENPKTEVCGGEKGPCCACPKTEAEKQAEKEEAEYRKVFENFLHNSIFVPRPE
Sequence of Insulin-like growth factor 1 receptor (Homo sapiens) (P08069 741-1367 limits assumed): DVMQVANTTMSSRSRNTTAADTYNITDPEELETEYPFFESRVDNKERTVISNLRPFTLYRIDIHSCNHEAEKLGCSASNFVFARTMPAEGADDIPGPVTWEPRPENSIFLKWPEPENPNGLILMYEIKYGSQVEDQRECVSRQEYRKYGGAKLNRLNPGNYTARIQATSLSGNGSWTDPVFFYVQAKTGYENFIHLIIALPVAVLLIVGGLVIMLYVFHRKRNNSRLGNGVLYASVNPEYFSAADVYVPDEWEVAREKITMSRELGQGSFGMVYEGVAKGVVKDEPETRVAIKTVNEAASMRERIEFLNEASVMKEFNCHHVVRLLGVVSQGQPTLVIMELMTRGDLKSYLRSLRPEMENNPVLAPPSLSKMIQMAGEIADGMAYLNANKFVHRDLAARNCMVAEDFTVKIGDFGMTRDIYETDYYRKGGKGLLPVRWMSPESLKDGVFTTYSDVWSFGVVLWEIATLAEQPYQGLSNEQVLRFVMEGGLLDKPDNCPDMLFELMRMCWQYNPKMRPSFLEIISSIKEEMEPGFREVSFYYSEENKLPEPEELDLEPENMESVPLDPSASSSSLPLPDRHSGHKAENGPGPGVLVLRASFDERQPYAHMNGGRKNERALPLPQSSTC
For test [5] the target is unchanged. Conditions: at 10 µM.
The target of test [6] is T3, Inhibitor of nuclear factor kappa-B kinase subunit alpha (Homo sapiens) (UniProt O15111).
T3 sequence (whole entry): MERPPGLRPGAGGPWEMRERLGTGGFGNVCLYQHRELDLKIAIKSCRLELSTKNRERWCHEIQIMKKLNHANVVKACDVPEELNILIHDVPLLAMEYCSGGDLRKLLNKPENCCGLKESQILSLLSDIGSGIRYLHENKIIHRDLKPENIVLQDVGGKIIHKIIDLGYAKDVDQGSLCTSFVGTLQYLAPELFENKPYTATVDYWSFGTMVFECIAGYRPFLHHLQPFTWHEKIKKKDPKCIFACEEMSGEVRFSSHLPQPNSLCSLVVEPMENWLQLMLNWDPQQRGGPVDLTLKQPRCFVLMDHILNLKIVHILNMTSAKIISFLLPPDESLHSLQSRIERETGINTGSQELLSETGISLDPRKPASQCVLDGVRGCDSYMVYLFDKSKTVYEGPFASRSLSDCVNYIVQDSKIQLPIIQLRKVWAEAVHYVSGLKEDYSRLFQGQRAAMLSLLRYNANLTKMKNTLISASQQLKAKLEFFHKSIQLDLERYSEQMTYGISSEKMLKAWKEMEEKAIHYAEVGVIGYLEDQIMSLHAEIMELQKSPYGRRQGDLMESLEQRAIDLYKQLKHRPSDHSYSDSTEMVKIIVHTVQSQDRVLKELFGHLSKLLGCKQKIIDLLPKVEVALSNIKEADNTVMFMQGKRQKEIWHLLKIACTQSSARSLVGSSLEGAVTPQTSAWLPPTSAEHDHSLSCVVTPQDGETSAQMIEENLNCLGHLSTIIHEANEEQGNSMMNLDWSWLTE
The settings on record: at 1 µM.

The target of test [7] is T3, Inhibitor of nuclear factor kappa-B kinase subunit alpha (Homo sapiens). The settings on record: at 10 µM.
Test [8] concerns the target T4, Inhibitor of nuclear factor kappa-B kinase subunit beta (Homo sapiens) (UniProt O14920).
T4 sequence (whole entry): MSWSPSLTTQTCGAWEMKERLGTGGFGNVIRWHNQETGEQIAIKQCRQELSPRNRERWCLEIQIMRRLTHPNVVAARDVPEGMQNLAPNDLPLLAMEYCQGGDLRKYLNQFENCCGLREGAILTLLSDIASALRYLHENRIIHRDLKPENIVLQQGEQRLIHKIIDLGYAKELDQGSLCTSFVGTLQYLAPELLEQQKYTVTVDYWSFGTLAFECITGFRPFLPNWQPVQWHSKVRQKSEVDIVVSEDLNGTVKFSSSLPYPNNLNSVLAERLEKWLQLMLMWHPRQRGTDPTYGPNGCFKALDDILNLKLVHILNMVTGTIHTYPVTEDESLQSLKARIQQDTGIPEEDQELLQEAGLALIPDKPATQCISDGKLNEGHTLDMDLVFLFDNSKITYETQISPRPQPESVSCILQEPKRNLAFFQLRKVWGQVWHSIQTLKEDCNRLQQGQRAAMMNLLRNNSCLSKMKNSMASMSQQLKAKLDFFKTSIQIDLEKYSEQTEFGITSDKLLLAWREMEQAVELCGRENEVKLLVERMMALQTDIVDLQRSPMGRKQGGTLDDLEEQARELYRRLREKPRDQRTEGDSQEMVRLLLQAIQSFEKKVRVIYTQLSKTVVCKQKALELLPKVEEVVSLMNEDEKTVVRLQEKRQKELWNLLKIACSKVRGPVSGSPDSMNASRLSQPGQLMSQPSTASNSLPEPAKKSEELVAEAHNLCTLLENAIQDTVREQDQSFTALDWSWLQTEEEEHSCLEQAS
The settings on record: at 1 µM.

The target of test [9] is T4, Inhibitor of nuclear factor kappa-B kinase subunit beta (Homo sapiens). Conditions: at 10 µM.
Test [10] has as its target Insulin receptor (Homo sapiens) (UniProt P06213). The settings on record: at 1 µM.

Sequence of Insulin receptor (Homo sapiens) (P06213 28-758 limits assumed): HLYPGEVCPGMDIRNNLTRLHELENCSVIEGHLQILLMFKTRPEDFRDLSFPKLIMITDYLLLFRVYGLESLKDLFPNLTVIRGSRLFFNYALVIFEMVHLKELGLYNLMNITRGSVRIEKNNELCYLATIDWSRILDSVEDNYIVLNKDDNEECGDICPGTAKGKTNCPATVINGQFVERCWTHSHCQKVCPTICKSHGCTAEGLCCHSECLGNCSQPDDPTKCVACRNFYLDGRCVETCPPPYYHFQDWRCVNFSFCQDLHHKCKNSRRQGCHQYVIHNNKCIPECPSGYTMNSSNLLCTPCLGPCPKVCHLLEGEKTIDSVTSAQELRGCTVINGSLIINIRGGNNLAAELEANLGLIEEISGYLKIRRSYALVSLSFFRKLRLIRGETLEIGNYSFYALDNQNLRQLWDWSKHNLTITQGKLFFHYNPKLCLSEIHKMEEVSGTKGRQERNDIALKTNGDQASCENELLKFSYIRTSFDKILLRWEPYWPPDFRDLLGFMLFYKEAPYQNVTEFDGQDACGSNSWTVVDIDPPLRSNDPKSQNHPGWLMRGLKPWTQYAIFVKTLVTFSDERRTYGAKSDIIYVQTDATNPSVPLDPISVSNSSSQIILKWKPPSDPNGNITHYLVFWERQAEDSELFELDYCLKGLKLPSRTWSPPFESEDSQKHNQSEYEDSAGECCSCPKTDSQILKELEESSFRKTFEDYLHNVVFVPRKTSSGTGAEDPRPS
Sequence of Insulin receptor (Homo sapiens) (P06213 763-1382 limits assumed): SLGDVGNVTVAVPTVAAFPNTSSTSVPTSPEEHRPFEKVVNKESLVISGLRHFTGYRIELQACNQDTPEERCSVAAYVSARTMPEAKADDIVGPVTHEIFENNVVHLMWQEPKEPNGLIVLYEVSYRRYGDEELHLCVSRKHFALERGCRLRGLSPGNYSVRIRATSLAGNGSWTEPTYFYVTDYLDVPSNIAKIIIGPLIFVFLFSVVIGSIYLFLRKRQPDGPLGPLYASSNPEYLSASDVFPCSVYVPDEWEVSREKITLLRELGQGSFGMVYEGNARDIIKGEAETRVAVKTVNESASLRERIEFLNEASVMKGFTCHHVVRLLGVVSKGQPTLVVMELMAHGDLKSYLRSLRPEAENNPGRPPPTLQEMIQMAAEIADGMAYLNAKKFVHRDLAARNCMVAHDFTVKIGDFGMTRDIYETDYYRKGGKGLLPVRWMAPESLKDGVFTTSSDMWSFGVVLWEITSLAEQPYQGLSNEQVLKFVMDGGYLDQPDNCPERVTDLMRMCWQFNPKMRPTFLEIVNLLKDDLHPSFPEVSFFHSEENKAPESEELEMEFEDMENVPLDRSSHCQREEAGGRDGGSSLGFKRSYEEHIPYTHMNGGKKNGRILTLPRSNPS

For the compound `COc1cc2ncnc(Nc3ccc(Oc4ccccc4)cc3)c2cc1OC`, the residual activity (in general, the signal under treatment as a percentage of the control signal) in test [1] worked out at 57%; in test [2], 99%; in test [3], 98%; in [4] it was 110%; in test [5], 89%; in test [6] it was 117%. Besides, the residual activity in [7] amounted to 101%; in test [8] it was 103%; in test [9], 122%; in [10], 110%.
